Compounds with a hit are over-represented: about 3.4% of the library has one in this group of screens.
FBW7 activator: activators of human E3 ligase FBW7; Q969H0; AlphaScreen FBW7–phospho-cyclin E peptide binding, activator screen; normalized activity (activation), % at 26.1 µM; hit rate 0.13% among 650,000; AID 1259310; in the data active = normalized activity above about 1.9%;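 note: purified mutant Fbw7 with reduced substrate affinity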
GPR151 ag: activates the human receptor GPR151; activation, % at 11.2 µM; PathHunter beta-arrestin GPR151 cells, luminescence; Q8TDV0; hit rate 1% among 650,000; in the data active = activation above about 4.9%
MITF inh: blocks human microphthalmia-associated transcription factor | O75030 | AlphaScreen MITF homodimerization, bead proximity signal | inhibition, % at 2.6 µM | hit rate 0.91% among 650,000 | AID 1259374; in the data active = inhibition above about 50%
Target sequence (O75030 whole entry, looked up): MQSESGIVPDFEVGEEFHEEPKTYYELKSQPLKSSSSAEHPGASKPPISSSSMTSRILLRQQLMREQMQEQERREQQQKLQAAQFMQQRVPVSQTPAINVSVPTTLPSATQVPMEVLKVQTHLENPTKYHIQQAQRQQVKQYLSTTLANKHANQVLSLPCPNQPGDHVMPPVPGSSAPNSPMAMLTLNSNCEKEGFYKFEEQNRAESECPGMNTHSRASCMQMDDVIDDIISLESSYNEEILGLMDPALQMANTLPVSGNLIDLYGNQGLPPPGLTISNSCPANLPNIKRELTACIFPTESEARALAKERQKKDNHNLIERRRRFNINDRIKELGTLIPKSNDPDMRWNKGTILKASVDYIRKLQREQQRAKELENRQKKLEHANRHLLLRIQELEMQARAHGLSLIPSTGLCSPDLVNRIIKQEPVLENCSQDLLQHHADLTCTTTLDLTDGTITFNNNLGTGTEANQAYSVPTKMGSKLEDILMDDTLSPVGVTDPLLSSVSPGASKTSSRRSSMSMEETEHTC
TEAD-YAP inh: TEAD-YAP interaction inhibition. HEK-TIYL cells, TEAD-Gal4/YAP UAS-luciferase luminescence. inhibition, % at 9.12 µM. hit rate 1.4% among 640,000. AID 1259422; in the data active = inhibition above about 32%
A number is an active result.

How did COc1ccc(-c2cc(=O)c3cc(O)ccc3o2)cc1 do in these assays?
FBW7 activator: inactive; GPR151 ag: inactive; MITF inh: inactive; TEAD-YAP inh: 43

Results for CCCC(CCn1c(C)[n+](CC)c2ccc(C#N)cc21)S(=O)(=O)O (configuration not stated) ?
FBW7 activator: 1.9; GPR151 ag: inactive; MITF inh: inactive; TEAD-YAP inh: inactive

Results for CC(=O)c1oc2ccc3c(C)cc(=O)oc3c2c1-c1ccccc1 ?
FBW7 activator: inactive; GPR151 ag: inactive; MITF inh: inactive; TEAD-YAP inh: inactive

What do the screens show for `CN(C)CCNc1ccn2ncc(-c3ccc4c(c3)OCO4)c2n1`?
FBW7 activator: 2.0; GPR151 ag: inactive; MITF inh: inactive; TEAD-YAP inh: inactive

How did CNc1nc(-c2ccc3c(c2)CCN3C(=O)C2CC2)cs1 do in these assays?
FBW7 activator: inactive; GPR151 ag: inactive; MITF inh: inactive; TEAD-YAP inh: 62.6

Results for c1ccc(-c2cnn(-c3ccnc(Nc4ccc(N5CCOCC5)cc4)c3)c2)cc1 ?
FBW7 activator: inactive; GPR151 ag: inactive; MITF inh: inactive; TEAD-YAP inh: 45.1

How did C/C(=N\NC(=O)c1ccncc1)c1ccc(N)cc1 do in these assays?
FBW7 activator: inactive; GPR151 ag: inactive; MITF inh: inactive; TEAD-YAP inh: inactive

How did CCOC(=O)N1CCN(C(c2ccccn2)c2ccc3cccnc3c2O)CC1 (configuration not stated) do in these assays?
FBW7 activator: inactive; GPR151 ag: inactive; MITF inh: 91; TEAD-YAP inh: inactive

What do the screens show for `Cc1onc(-c2c(Cl)cccc2Cl)c1C(=O)Nc1nc2ccccc2s1`?
FBW7 activator: inactive; GPR151 ag: inactive; MITF inh: inactive; TEAD-YAP inh: inactive

How did COc1ccc(OCC(=O)Nc2cc(-c3nc4cc(C(C)C)ccc4o3)ccc2Cl)cc1 do in these assays?
FBW7 activator: inactive; GPR151 ag: inactive; MITF inh: inactive; TEAD-YAP inh: 70.0

What do the screens show for `Clc1ccc(Nc2nc3nonc3nc2N2CCCCC2)cc1`?
FBW7 activator: inactive; GPR151 ag: inactive; MITF inh: inactive; TEAD-YAP inh: 33.4

How did COc1cccc(Nc2c(-c3ccc(C)c(C)c3)c(=O)c2=O)c1 do in these assays?
FBW7 activator: inactive; GPR151 ag: inactive; MITF inh: inactive; TEAD-YAP inh: 49

Results for CCc1ccc(/C(C)=N/N=C(N)N)cc1 ?
FBW7 activator: inactive; GPR151 ag: inactive; MITF inh: inactive; TEAD-YAP inh: 34.6

What do the screens show for `O=C(O)c1ccc(N/N=C/c2c[nH]c3ccccc23)cc1`?
FBW7 activator: inactive; GPR151 ag: inactive; MITF inh: inactive; TEAD-YAP inh: 85

How did Cc1ccc(-n2nnnc2Sc2ccc([N+](=O)[O-])cc2C#N)cc1 do in these assays?
FBW7 activator: inactive; GPR151 ag: inactive; MITF inh: inactive; TEAD-YAP inh: 45

What do the screens show for `O=C(N/N=C/c1ccc(O)c(O)c1O)c1cccnc1`?
FBW7 activator: inactive; GPR151 ag: inactive; MITF inh: 79; TEAD-YAP inh: inactive

What do the screens show for `CCOCCOC(=O)c1[nH]c2c(c1C)C(=O)CC(c1ccco1)C2` (configuration not stated)?
FBW7 activator: inactive; GPR151 ag: inactive; MITF inh: inactive; TEAD-YAP inh: 51

How did CN1CCN(C(=O)c2ccc(-c3nc(NCc4nc5ccccc5[nH]4)c4ncn(-c5ccsc5)c4n3)cc2)CC1 do in these assays?
FBW7 activator: inactive; GPR151 ag: inactive; MITF inh: inactive; TEAD-YAP inh: 59

What do the screens show for `CCOc1cccc(/C=N/NC(=O)c2cccnc2)c1O`?
FBW7 activator: inactive; GPR151 ag: inactive; MITF inh: 70; TEAD-YAP inh: inactive

How did COc1ccc(-n2cc(-c3ccccc3)c3c(NCCN4CCOCC4)ncnc32)cc1 do in these assays?
FBW7 activator: inactive; GPR151 ag: inactive; MITF inh: inactive; TEAD-YAP inh: inactive

How did COc1ccc(/C=C2\Oc3cc(OC(C)=O)ccc3C2=O)cc1 do in these assays?
FBW7 activator: inactive; GPR151 ag: inactive; MITF inh: inactive; TEAD-YAP inh: 50.5

What do the screens show for `COc1ccc(Nc2cc(C)nc(-n3nc(C)cc3C)n2)cc1OC`?
FBW7 activator: inactive; GPR151 ag: inactive; MITF inh: inactive; TEAD-YAP inh: 69

Results for CCOC(=O)c1cc(CC)sc1NC(=O)c1ccccc1C ?
FBW7 activator: inactive; GPR151 ag: inactive; MITF inh: inactive; TEAD-YAP inh: inactive

What do the screens show for `c1ccc2c(c1)OC[C@H](c1nc3ccc(-c4ccncc4)cc3[nH]1)O2`?
FBW7 activator: inactive; GPR151 ag: inactive; MITF inh: inactive; TEAD-YAP inh: inactive

How did NC(=O)C1CCN(C(=O)c2ccc3c(=O)n(-c4ccccc4)c(SCC(=O)c4ccccc4)nc3c2)CC1 do in these assays?
FBW7 activator: inactive; GPR151 ag: inactive; MITF inh: inactive; TEAD-YAP inh: inactive

What do the screens show for `CCC(C)NC(=O)C1=CC(c2ccc(OC)c(OC)c2)=NS(=O)(=O)N1C` (configuration not stated)?
FBW7 activator: inactive; GPR151 ag: inactive; MITF inh: inactive; TEAD-YAP inh: inactive

Results for Cc1ccc(-c2cc(C(=O)N3CCOCC3)no2)cc1 ?
FBW7 activator: inactive; GPR151 ag: inactive; MITF inh: inactive; TEAD-YAP inh: 43

How did Oc1ccc(N=Cc2nc(-c3ccc(Br)cc3)oc2O)cc1 do in these assays?
FBW7 activator: inactive; GPR151 ag: inactive; MITF inh: inactive; TEAD-YAP inh: inactive

What do the screens show for `CCc1nc2sc(C(=O)c3ccc4c(c3)OCO4)c(N)c2cc1C`?
FBW7 activator: inactive; GPR151 ag: inactive; MITF inh: inactive; TEAD-YAP inh: 40.2

How did O=C(NC1CCCC1)c1coc2nc3ccccc3nc12 do in these assays?
FBW7 activator: inactive; GPR151 ag: inactive; MITF inh: inactive; TEAD-YAP inh: inactive

What do the screens show for `CCN1CCN(CC(=O)Nc2ccc(OC)cc2OC)C(=O)C1=O`?
FBW7 activator: inactive; GPR151 ag: inactive; MITF inh: inactive; TEAD-YAP inh: inactive

What do the screens show for `Oc1c(CN2CCN(c3cccc(Cl)c3)CC2)cc(COCc2ccccc2)c2cccnc12`?
FBW7 activator: inactive; GPR151 ag: inactive; MITF inh: inactive; TEAD-YAP inh: inactive

How did COc1c(Br)ccc2cnc(Nc3ccc(-n4cnc(N5CCOCC5)n4)cc3)nc12 do in these assays?
FBW7 activator: inactive; GPR151 ag: inactive; MITF inh: inactive; TEAD-YAP inh: inactive

Results for CC(C)N(CCNC(=O)c1cccc(-c2ccccc2)n1)C(C)C ?
FBW7 activator: inactive; GPR151 ag: inactive; MITF inh: inactive; TEAD-YAP inh: inactive

Results for Oc1ccccc1/C=N/c1ccnn1-c1ccccc1 ?
FBW7 activator: inactive; GPR151 ag: inactive; MITF inh: inactive; TEAD-YAP inh: 32

What do the screens show for `COc1cc(/C=c2\sc3nc4ccccc4n3c2=O)ccc1OCc1ccc(Cl)cc1Cl`?
FBW7 activator: inactive; GPR151 ag: inactive; MITF inh: inactive; TEAD-YAP inh: inactive

How did COCC1CCCCN1C(=O)c1cc(COc2ccc3ncccc3c2)on1 (configuration not stated) do in these assays?
FBW7 activator: inactive; GPR151 ag: inactive; MITF inh: inactive; TEAD-YAP inh: 42

How did CCOCCCNC(=O)c1c(N)n(CCc2ccccc2)c2nc3ccccc3nc12 do in these assays?
FBW7 activator: inactive; GPR151 ag: inactive; MITF inh: inactive; TEAD-YAP inh: inactive

Source: PubChem (The Scripps Research Institute Molecular Screening Center)
